This assay is described as follows: NCI Yeast Anticancer Drug Screen. Data for the wt1 strain (AID 149).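 Note: 0% = growth of vehicle-treated wt1 cultures.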 Particulars: S. cerevisiae wt1 strain (SPY 50644) growth inhibition, stronger effect = higher value. How it is done:
Growth inhibition of yeast strains with defined genetic alterations is measured as a screen for potential anti-cancer activity. Selected strains with alterations in DNA damage repair or cell cycle control were exposed to compounds and growth inhibition was measured relative to vehicle treated controls. The strain used in this assay is wt1

The panel holds about 79,000 compounds, 15% with a hit somewhere; the sample as a whole holds those more often. A number with no mark means an inactive call. Calls of active or inactive are those of the source. Cut-off read from the data, not from the text of the source: active = growth inhibition above about 70%; inactive = the rest.

Regarding `BrCc1cccc2ccc3cccc(CBr)c3c12`, the growth inhibition reads like this: (at 1.2 µM) -3%; (at 3.7 µM) -3%; (at 11.0 µM) -4%; (at 33.0 µM) -8%; (at 100.0 µM) -7%.

Take `CCCCCCCCCC/C=C\C(=O)O`: the growth inhibition was -12% (at 1.2 µM); -18% (at 3.7 µM); -35% (at 11.0 µM); -23% (at 33.0 µM); 97% (active) (at 100.0 µM).

As for `Cc1cc(O)cc(O)c1N=Nc1ccc([N+](=O)[O-])cc1`, the growth inhibition is, setting by setting: (at 1.2 µM) 12%; (at 3.7 µM) 17%; (at 11.0 µM) 21%; (at 33.0 µM) 51%; (at 100.0 µM) 62%.

As for `CNC(=O)OCc1c(COC(=O)NC)c(-c2ccc(Cl)c(Cl)c2)n2c1CCC2`, the growth inhibition was -53% (at 1.2 µM); -56% (at 3.7 µM); -48% (at 11.0 µM); 71% (active) (at 33.0 µM); 98% (active) (at 100.0 µM).

Take `N#Cc1ccc(C2NN=CC23C(=O)c2ccccc2OC3c2ccccc2)cc1` (stereo not given): the growth inhibition reads like this: (at 1.2 µM) 0%; (at 3.7 µM) 0%; (at 11.0 µM) -1%; (at 33.0 µM) -2%; (at 100.0 µM) 2%.

Consider `O=[N+]([O-])C(=C(Sc1ccccc1)Sc1ccccc1)C(Cl)=C(Cl)Cl`, for which the growth inhibition is 3% (at 1.2 µM); 13% (at 3.7 µM); 25% (at 11.0 µM); 36% (at 33.0 µM); 41% (at 100.0 µM).

Consider `COc1ccc2nc3c([N+](=O)[O-])ccc(NCCN(C)C)c3c(NCCN(C)C)c2c1`, for which the growth inhibition was -3% (at 1.2 µM); -3% (at 3.7 µM); -3% (at 11.0 µM); -2% (at 33.0 µM); 0% (at 100.0 µM).

For `CC(/C=C/c1ccc(Cl)cc1)=N\NC(=S)NCC(C)C`, the growth inhibition was -2% (at 1.2 µM); -5% (at 3.7 µM); 1% (at 11.0 µM); -1% (at 33.0 µM); 21% (at 100.0 µM).

The record behind these values is PubChem BioAssay (NCI).
